Screening data as filed in PubChem BioAssay.
VP16 counter = VP16 counterscreen qHTS for inhibitors of ROR gamma transcriptional activity; AID 2546, 2010; 310,000 compounds, 3.5% hits; Drosophila S2 Gal4-VP16 UAS-luciferase, luminescence, 20 h; Potency, µM (doses to about 53.6 µM), hits mostly inhibitors;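 also: Gal4-VP16 expression switched on by copper sulfate through the metallothionein promoter; nearly all actives have a fitted effect of over 50% in size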
RORgamma inh = qHTS for inhibitors of ROR gamma transcriptional activity. 310,000 compounds, 5.4% hits. Potency, µM (highest dose often 53.6 µM), most hits filed as inhibitors. Drosophila S2 Gal4-RORgamma UAS-luciferase reporter, 20 h; also: nearly all actives have a fitted effect of over 60% in size
Target sequence (P51450 whole entry, looked up, the tested form may be a part): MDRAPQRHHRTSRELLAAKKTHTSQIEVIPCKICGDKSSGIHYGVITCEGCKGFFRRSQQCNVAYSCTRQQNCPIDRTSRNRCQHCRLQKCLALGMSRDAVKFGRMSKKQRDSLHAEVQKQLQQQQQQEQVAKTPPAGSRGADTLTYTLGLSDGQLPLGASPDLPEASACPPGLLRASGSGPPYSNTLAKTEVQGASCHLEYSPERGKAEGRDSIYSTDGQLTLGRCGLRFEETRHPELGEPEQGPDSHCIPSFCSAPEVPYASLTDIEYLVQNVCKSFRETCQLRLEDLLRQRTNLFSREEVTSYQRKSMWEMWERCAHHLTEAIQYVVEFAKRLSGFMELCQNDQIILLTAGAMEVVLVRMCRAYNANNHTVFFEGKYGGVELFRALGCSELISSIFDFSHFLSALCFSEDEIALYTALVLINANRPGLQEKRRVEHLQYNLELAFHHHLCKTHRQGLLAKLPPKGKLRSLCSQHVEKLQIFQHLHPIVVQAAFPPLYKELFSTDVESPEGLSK
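Read-out: Photinus luciferase luminescence; inhibitors lower reporter signal. Insect Schneider cells with Gal4-ROR gamma fusion under metallothionein promoter, UAS reporter; 700 uM final copper sulfate induction, 20 hr, ambient temperature.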
KinaseGlo FLuc = Counterscreen for Luciferase (Kinase-Glo TM) Inhibition | Potency, µM (titrated, usually from 38.3 µM), actives largely listed as inhibitors | 200,000 compounds, 0.28% hits | Kinase-Glo luciferase, ATP luminescence, 8 min; also: nearly all actives have a fitted effect of over 60% in size
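Compounds were added to a substrate mix at pH 7.2 (50 mM imidazole, 10 uM ATP, within the enzyme's linear range), followed by Kinase-Glo detection reagent; luminescence was measured after 8 minutes at ambient temperature.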
A number is an active result; - = inactive; ? = inconclusive; . = not tested or not shown. This is a sample that favours compounds with a hit; in the whole collection about 6.2% have one here. Calls follow the shape of the dose curve; as a rule, active = well fitted curve in the direction sought with a large enough effect; inconclusive = small, poorly fitted or top-dose-only effect, or another doubt; inactive = no such curve, though single readings can be large; an effect the other way counts as inactive or inconclusive.

SMILES	VP16 counter	RORgamma inh	KinaseGlo FLuc
Cc1cc(C)cc(-n2c(C)cc(/C=N/NC(=O)CN(c3c(C)cccc3C)S(C)(=O)=O)c2C)c1	-	13µM	-
O=C1CCC(=O)N1c1ccc(S(=O)(=O)Nc2cccc(Br)c2)cc1	-	-	.
O=C1c2ccccc2C(=O)N1CCCCN(C(=O)c1ccc(Cl)s1)c1ccc(Cl)cc1	5µM	8.9µM	-
Cc1cc(NC(=O)c2ccc3c(c2)OCCO3)ccc1NC(=O)c1ccco1	-	-	11µM
O=C1NC(=Nc2ccccc2)S/C1=C\c1cccs1	-	-	.
O=C(NCCCNC(=O)c1ccc(Cl)cc1Cl)c1ccco1	-	-	.
COC(=O)CCc1sc(NC2CCCCC2)nc1-c1ccc(OC)cc1	?	-	-
Fc1cccc(NCc2cn3ccccc3n2)c1	-	-	?
CNC(=S)Nc1ccc2nc(C)c(C)nc2c1	-	-	-
CNc1ccc(/C=C/C(=O)c2cccc3ccccc23)cc1[N+](=O)[O-]	-	-	-
O=[n+]1c2c(n([O-])c3c1CCCC3)CCCCC2	-	-	-
COc1ccccc1N1CCN(CCn2c(=O)[nH]c3c([nH]c4ccccc43)c2=O)CC1	-	-	-
COc1ccc(NC(=S)NC(C)C(c2ccccc2)N2CCOCC2)cc1 (stereo not given)	?	4.47µM	-
Cc1ccc(C(=O)N2CC(=O)Nc3ccc(F)cc3C2c2ccccc2)cc1 (stereo not given)	-	-	.
Cc1nc(C)c(N)c(=O)[nH]1	-	-	-
COc1ccccc1NC(=O)NCc1nc(-c2ccc(C(F)(F)F)cc2)no1	-	-	.
O=c1c(Cl)c(Cl)cnn1Cc1ccc(F)cc1	?	?	-
Cc1nc(N2CCOCC2)c2nc(-c3ccccc3)n(CCCN(C)C)c2n1	-	-	-
CC(=O)CSc1ccc(-c2nc3ccccc3[nH]2)cn1	11µM	10µM	.
CC1=NN(C(N)=S)C(C)(C)C1	-	-	.
Cc1ccc(N2C(=O)C3C4C=CC(CNC(=S)Nc5ccc(F)cc5)(O4)C3C2=O)cc1 (stereo not given)	4µM	4.5µM	-
CCc1cccc(C)c1NS(=O)(=O)Cc1ccccc1	-	-	.
CCc1ccccc1N1CC23C=CC(O2)C(C(=O)OCC(C)C)C3C1=O (stereo not given)	-	-	-
Cc1onc(-c2ccccc2Cl)c1C(=O)N1CCN(S(=O)(=O)c2ccc(F)c(F)c2)CC1	-	-	.
CCOC(=O)C1=C(CNC(C)(C)CC(C)(C)C)NC(=O)NC1c1cccc([N+](=O)[O-])c1 (stereo not given)	-	-	-
SMILES	VP16 counter	RORgamma inh	KinaseGlo FLuc
COc1ccc(-c2n[nH]c(=S)n2-c2ccc(C)cc2C)cc1	5.01µM	2.82µM	.
COc1ccc2c(=O)c(Oc3ccc(C(=O)O)cc3)c(C(F)(F)F)oc2c1	13µM	?	-
COc1ccc(C(CNC(=O)Cc2c(F)cccc2Cl)N2CCCCC2)cc1 (stereo not given)	-	-	-
CC(C)NC(=O)C1CCN(C2CCN(C(=O)/C=C/c3cccs3)CC2)CC1	-	-	.
O=C(N/N=C/c1ccoc1)c1ccccc1	-	-	.
COc1ccc(/C=C(\C#N)C(=O)NCc2ccccc2)cc1	-	?	.
C=CCc1cc(Cl)ccc1OCCn1ccnc1	-	-	.
Cc1ccnc(NC(=S)NC(=O)/C=C/c2ccco2)c1	1.8µM	7.1µM	-
Cc1ccc(OCc2nc(-c3ccccn3)no2)c(Br)c1	?	?	10µM
COc1ccccc1C(=O)CC(=O)C(=O)Nc1cccc([N+](=O)[O-])c1C	12.6µM	7.08µM	.
CCOC(=O)c1ccc(NC(=O)CCS(=O)(=O)Cc2ccccc2)cc1	-	-	.
